In the library only some 1.6% were active in any assay of this set; here they are far more common.
KCNQ2 enhance: KCNQ2 (rat) channel potentiation. B-score at 10 µM. O88943. CHO-K1 KCNQ2, FluxOR thallium flux fluorescence; hits give high values. actives 0.54% (n = 310,000). AID 2239;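 active = fluorescence ratio B-score at least 3 SD of library B-scores, with initial fluorescence B-score within 3 of them, cut at about 5.3 in these data; same plate scores as AID 2156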;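 note: B-score of peak minus minimum over baseline fluorescence ratio after K+ and Tl+ stimulus; positive B-score means potentiation of KCNQ2 with more thallium influx and brighter signal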
KCNQ2 inh: KCNQ2 (rat) channel inhibition | O88943 | CHO-K1 KCNQ2, FluxOR thallium flux, 20 min; hits give low values | B-score at 10 µM | actives 1.1% (n = 310,000);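 active = fluorescence ratio B-score at most minus 3 library SDs, with starting brightness B-score within 2 library SDs, cut at about -5.5 in these data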
KCNQ2 inh conf: rat KCNQ2 channel inhibition, confirmatory screen | shares compounds with KCNQ2 inh | KCNQ2-expressing cells, thallium flux; hits give low values | activity change, negative = inhibition, % at 10 µM | actives 57% (n = 1,000) | AID 493025
KCNQ1 spec: KCNQ2 inhibitor that also affects human KCNQ1 channel | shares compounds with KCNQ2 inh | KCNQ1-expressing cells, FluxOR thallium flux fluorescence; hits give low values | activity change, negative = inhibition, % at 10 µM | actives 15% (n = 1,000);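 active = activity change at least 3 SD of negative controls below their mean in both duplicate wells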;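 note: CHO cells stably transfected with KCNQ1 and depolarized by potassium stimulus; peak minus minimum fluorescence over baseline after thallium addition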
CHO Tl ctr: KCNQ2 inhibitor counter-screen hit in parental CHO cells | thallium flux counter-screen; hits give low values | actives 14% (n = 1,000) | AID 493029 | shares compounds with KCNQ2 inh | activity change, % at 10 µM
KCNQ2 inh confirm: confirmation of rat KCNQ2 potassium channel inhibitors | shares compounds with KCNQ2 inh | KCNQ2-expressing cells, automated patch clamp current | calls only at 10 µM | actives 49% (n = 550) | AID 588531
Kir21 confirm: confirmation of mouse Kir2.1 potassium channel inhibitors. actives 41% (n = 2,300). Tl flux remaining, % of negative control (hits give low values), % at 10 µM. Kir2.1-expressing cells, FluxOR thallium flux fluorescence; hits give low values. shares compounds with KCNQ2 enhance;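 active = Primary-screen hit whose thallium flux fell at least 3 control SD below untreated wells in both duplicates, with normal baseline fluorescence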
Target sequence (P35561 whole entry, looked up): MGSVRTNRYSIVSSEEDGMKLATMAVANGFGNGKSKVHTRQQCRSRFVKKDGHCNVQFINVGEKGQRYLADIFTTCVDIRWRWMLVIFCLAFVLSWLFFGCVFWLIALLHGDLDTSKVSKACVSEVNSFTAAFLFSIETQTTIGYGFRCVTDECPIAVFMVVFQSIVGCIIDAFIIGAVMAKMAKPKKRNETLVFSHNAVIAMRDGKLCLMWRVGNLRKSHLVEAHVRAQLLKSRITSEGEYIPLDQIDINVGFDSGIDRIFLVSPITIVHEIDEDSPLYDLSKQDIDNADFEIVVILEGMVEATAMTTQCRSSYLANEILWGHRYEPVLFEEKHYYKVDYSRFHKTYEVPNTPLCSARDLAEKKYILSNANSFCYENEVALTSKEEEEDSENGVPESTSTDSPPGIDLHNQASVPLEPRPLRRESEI
HEK293 ctr: parental HEK293 activity in Kir2.1 inhibitor counter-screen | shares compounds with KCNQ2 enhance | actives 19% (n = 2,300) | FluxOR signal as % of negative control (100 = no effect), % at 10 µM | parental HEK293 cells, FluxOR thallium flux fluorescence; 0% = unstimulated blank wells;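 active = dye signal at least 3 control SD above or below untreated wells in both duplicates, raw fluorescence within 3, either direction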;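 note: percent is based on the flux ratio of peak minus minimum fluorescence over baseline F0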
Kir21 spec: mouse Kir2.1 off-target activity of KCNQ2 potentiators | activity over 3SD threshold, % at 10 µM | AID 2345 | actives 2% (n = 1,200) | HEK293 Kir2.1, FluxOR thallium flux fluorescence | shares compounds with KCNQ2 enhance;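 active = fluorescence ratio rise of at least 3 SD above the vehicle-control mean, seen in both replicates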
Hits are given with their value; 0 = inactive; - = not tested or not shown; + = active, no number. Unless noted, the rule behind the calls is not given here.

SMILES	KCNQ2 enhance	KCNQ2 inh	KCNQ2 inh conf	KCNQ1 spec	CHO Tl ctr	Kir21 confirm	HEK293 ctr	others
O=C(Nc1cccc2ccccc12)c1cccc([N+](=O)[O-])c1	-	0	-	-	-	-	-
CCn1c(SCC(=O)OCc2ccccc2)nnc1-c1ccco1	-	0	-	-	-	0	0
COc1ccc(N(C(C)C(=O)NN=C2CCCCCCC2)S(C)(=O)=O)cc1 (configuration not stated)	-	0	-	-	-	-	-
Cc1nc(N2CCN(C(=O)c3ccco3)CC2)c2c3c(sc2n1)CCC3	0	0	-	-	-	-	-
C[n+]1cn(Cc2cc(Cl)ccc2OC(F)F)c2ccccc21	0	0	-	-	-	-	-
Cc1cccc(NC(=O)CSc2nnc(C)c(=O)n2N)c1C	-	0	-	-	-	-	-
CNC[C@H](Cc1ccccc1)NC[C@@H](Cc1cccc2ccccc12)NCCc1ccc(C)cc1	0	-8.44	0	0	0	14.0%	0
CSCC[C@H](NC(=O)[C@@H]1Cc2ccccc2CN1)C(=O)NC[C@H]1CC[C@H](C(=O)O)CC1	-	0	-	-	-	-	-
COC(=O)c1sccc1NC(=O)Nc1ccc(OC)cc1	0	0	-	-	-	-	-
OCCNc1nc(Nc2ccc(Br)cc2)nc2ccccc12	0	-12.2	-26.0%	0	0	30.5%	0	KCNQ2 inh confirm=0
CC(C)Cn1cnc2c(c(-c3ccccc3)c(-c3ccccc3)n2Cc2ccco2)c1=N	0	-10.4	0	0	0	0	134.0%
COc1ccc(OCc2n(CC(=O)OC3CC(C)CCC3C(C)C)c3ccccc3[n+]2C)cc1 (configuration not stated)	0	-7.41	-21.0%	0	0	15.5%	0	KCNQ2 inh confirm=+
CN(Cc1ccccc1O)CC1CCCN(CCc2ccc(Cl)cc2)C1 (configuration not stated)	0	-8.98	0	0	0	23.0%	0
COc1ccc(C(C(=O)NC2CCCC2)N(Cc2cccnc2)C(=O)c2snc(C(N)=O)c2N)cc1OC (configuration not stated)	0	0	-	-	-	-	-
O=C(CSc1n[nH]c(-c2ccccc2Cl)n1)NCc1cccc(C(=O)O)c1	-	0	-	-	-	-	-
CC(C)=CC(=O)OCC(=O)Nc1cc([N+](=O)[O-])ccc1F	-	0	-	-	-	-	-
COc1ccc(CNCCc2ccc(Cl)cc2)cc1OCc1ccccc1	0	-12.7	0	0	0	13.5%	0
O=C(COC(=O)c1cc(Cl)ccc1Cl)NCCN1C(=O)CSC1=O	-	0	-	-	-	-	-
CC(C)(C)NC(=O)NC(=O)COC(=O)CCCc1c[nH]c2ccccc12	-	0	-	-	-	-	-
CC1(C)Cc2ccccc2-c2c1c(=O)n(Cc1ccccc1)c1nnnn21	-	0	-	-	-	-	-
CC(C)=CCc1c(O)ccc2c1OC(c1ccc(O)c(O)c1)CC2=O (configuration not stated)	0	-8.74	0	0	0	54.5%	0
CCOc1cc(/C=N/NS(=O)(=O)c2ccccc2)ccc1OS(=O)(=O)c1ccc(C)cc1	-	0	-	-	-	-	-
COc1cccc(-c2cc(C(=O)Nc3ccccc3)c3ccccc3n2)c1	0	-9.1	0	0	0	-	-
CCOC(=O)C1=C(N)Oc2c(oc(CO)cc2=O)C1c1ccccc1 (configuration not stated)	0	0	-	-	-	-	-
CN(C)c1ccc(-c2nnn(CC(=O)N3c4ccccc4CCc4ccccc43)n2)cc1	-	0	-	-	-	-	-
SMILES	KCNQ2 enhance	KCNQ2 inh	KCNQ2 inh conf	KCNQ1 spec	CHO Tl ctr	Kir21 confirm	HEK293 ctr	others
CC(C)n1cc(-c2nc(C(=O)NN)cs2)c(=O)n(Cc2ccccc2)c1=O	0	0	-	-	-	-	-
COc1ccccc1NC(=O)C(C)NS(=O)(=O)c1ccc(F)cc1 (configuration not stated)	0	0	-	-	-	-	-
Cc1ccc(C(=O)c2no[n+]([O-])c2C(=O)c2ccc(C)cc2)cc1	0	-9.7	-28.5%	0	0	70.5%	62.5%	KCNQ2 inh confirm=0;Kir21 spec=0
COc1ccc(CCNCC(O)c2ccccc2)cc1 (configuration not stated)	0	0	-	-	-	-	-
COc1ccc(NC(=O)c2csc3c2CCCC3)cc1	-	0	-	-	-	-	-
O=C(Cc1ccccc1)Nc1nc(-c2cccc([N+](=O)[O-])c2)cs1	0	0	-	-	-	-	-
NC(N)=N/N=C/c1ccc(OCc2ccc(Cl)cc2)cc1	0	-9.63	-37.0%	0	0	0	76.0%	KCNQ2 inh confirm=+
COc1cccc(CNC(=O)CSCc2cnn(-c3ccccc3)c2-n2cccc2)c1	-	0	-	-	-	0	0
CCOc1cc(NC(=O)C2CCCCC2)c(OCC)cc1NC(=O)c1ccccn1	-	0	-	-	-	-	-
CC(=O)NC(c1ccc(C(C)C)cc1)c1ccc2cccnc2c1O (configuration not stated)	0	0	-	-	-	-	-
CCOC(=O)c1cc(-c2ccc(F)cc2)n(CC(=O)NCc2cccnc2)c1C	-	0	-	-	-	-	-
CCOC(=O)c1ccc(N2CCN(c3ccc(F)cc3)CC2)c(NC(=O)Nc2cccc(OC)c2)c1	-	0	-	-	-	-	-
S=c1[nH]nc(-c2ccco2)n1/N=C/C=C/c1ccco1	0	0	-	-	-	-	-
CS(=O)(=O)N(CC(=O)NCc1ccccc1)Cc1ccc(Cl)cc1	-	0	-	-	-	-	-
NCCc1c(-c2ccccc2)n(-c2ccccc2)c2ccccc12	0	-6.95	0	0	0	15.0%	0
N=c1c2c(-c3ccccc3)c(-c3ccccc3)n(Cc3ccccc3)c2ncn1CCO	0	-7.48	0	0	0	38.5%	63.0%
COC(=O)c1ccc2c(c1)C(C)(C)C(/C=C/c1ccc(OC)c(OC)c1OC)=[N+]2C	0	-15.8	-70.0%	-66.5%	-60.5%	31.0%	0	KCNQ2 inh confirm=0
COc1ccc(OC)c(CCNC(=O)CN2C(=O)CC(C)(C)S(=O)(=O)c3ccccc32)c1	-	0	-	-	-	-	-
O=C(c1coc2ccc(O)cc12)C1CC1	0	0	-	-	-	-	-
CC1CCC(C(C)C)C(OC(=O)CSc2nccc(=O)[nH]2)C1 (configuration not stated)	-	0	-	-	-	-	-
COc1ccc(-c2n(CC(=O)OC3CC(C)CCC3C(C)C)c3ccccc3[n+]2C)cc1 (configuration not stated)	0	-10.7	-33.5%	0	0	0	0	KCNQ2 inh confirm=+
COc1ccc(S(=O)(=O)CCC(=O)NCc2ccc(C)o2)cc1	-	0	-	-	-	-	-
CCCCCCCNC(=O)C1(CC2CC(c3cccc(Br)c3)=NO2)CCNCC1 (configuration not stated)	0	-8.63	-41.5%	-43.0%	-45.0%	37.0%	0	KCNQ2 inh confirm=+
CN1c2ccccc2C(C)(C)[C@]12C=Cc1cc(O)ccc1O2	0	-9.52	-34.0%	0	0	0	0	KCNQ2 inh confirm=0

Source: PubChem
